Source: PubChem BioAssay AID1159580 (chemical genetic matrix, 2015)
The campaign covered roughly 5,500 compounds. About 2,000 (36%) were called active. Not shown: some 18% with an inconclusive outcome. Cut-off read from the data, not from the text of the source: active = normalized growth mostly below about 0.91 (no sharp cut-off); inconclusive = no clear call, values can overlap the other calls; inactive = mostly above about 0.92. The list shows a part of the results.

Test: chemical genetic growth profiling, strain panel (AID 1159580);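 note: tested at 20 µM; growth read once vehicle control cultures reached saturation at 30 °C; 1 = growth at the plate median or of vehicle wells; lower values mean less growth of the strain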
Conditions: growth OD
[1] = S. cerevisiae deletion strains, locus YAL013W, strain DEP1, active compounds read low
[2] = S. cerevisiae deletion strains, locus YDR150W, strain NUM1, active compounds read low
[3] = S. cerevisiae deletion strains, locus YGR078C, strain PAC10, active compounds read low
[4] = S. cerevisiae deletion strains, locus YHR030C, strain SLT2, active compounds read low
[5] = S. cerevisiae deletion strains, locus YJL095W, strain BCK1, active compounds read low
[6] = S. cerevisiae deletion strains, locus YMR307W, strain GAS1, active compounds read low
[7] = S. cerevisiae deletion strains, locus YNL128W, strain TEP1, active compounds read low
[8] = S. cerevisiae deletion strains, locus YNL322C, strain KRE1, active compounds read low
[9] = S. cerevisiae deletion strains, locus YPL055C, strain LGE1, active compounds read low
[10] = S. cerevisiae deletion strains, locus YPL241C, strain CIN2, active compounds read low
[11] = S. cerevisiae deletion strains, locus YAL040C, strain CLN3, active compounds read low
[12] = S. cerevisiae deletion strains, locus YCL061C, strain MRC1 (second series), active compounds read low
[13] = S. cerevisiae deletion strains, locus YDR363W, strain ESC2, active compounds read low
[14] = S. cerevisiae deletion strains, locus YER002W, strain NOP16, active compounds read low
[15] = S. cerevisiae deletion strains, locus YNL175C, strain NOP13, active compounds read low
[16] = S. cerevisiae deletion strains, locus YNL197C, strain WHI3, active compounds read low
[17] = S. cerevisiae deletion strains, locus YNL224C, strain SQS1, active compounds read low
[18] = S. cerevisiae deletion strains, locus YOR083W, strain WHI5 (second series), active compounds read low

Measured: normalized growth

CC(N)Cc1ccc(O)cc1 (centres undefined)
inactive: [1] 1.01 | S. cerevisiae deletion strains, locus YBR021W, strain FUR4, active compounds read low 1.04 | S. cerevisiae deletion strains, locus YBR229C, strain ROT2, active compounds read low 1.01 | S. cerevisiae deletion strains, locus YCL029C, strain bik1, active compounds read low 1.02 | S. cerevisiae deletion strains, locus YDL035C, strain GPR1, active compounds read low 1.02 | S. cerevisiae deletion strains, locus YDL074C, strain BRE1, active compounds read low 1 | S. cerevisiae deletion strains, locus YDL101C, strain DUN1, active compounds read low 1.02 | S. cerevisiae deletion strains, locus YDL134C, strain PPH21, active compounds read low 1.01 | S. cerevisiae deletion strains, locus YDL185W, strain tfp1, active compounds read low 1.01 | S. cerevisiae deletion strains, locus YDL192W, strain arf1, active compounds read low 1.03 | S. cerevisiae deletion strains, locus YDR101C, strain arx1, active compounds read low 1.01 | [2] 1.01 | S. cerevisiae deletion strains, locus YDR162C, strain NBP2, active compounds read low 1 | S. cerevisiae deletion strains, locus YDR318W, strain mcm21, active compounds read low 1.03 | S. cerevisiae deletion strains, locus YDR388W, active compounds read low 1.02 | S. cerevisiae deletion strains, locus YDR502C, strain sam2, active compounds read low 1.01 | S. cerevisiae deletion strains, locus YEL061C, strain CIN8, active compounds read low 1.02 | S. cerevisiae deletion strains, locus YER110C, active compounds read low 1.02 | S. cerevisiae deletion strains, locus YER155C, strain BEM2, active compounds read low 1 | S. cerevisiae deletion strains, locus YER167W, strain BCK2, active compounds read low 1.03 | S. cerevisiae deletion strains, locus YGL078C, strain dbp3, active compounds read low 1.02 | S. cerevisiae deletion strains, locus YGL086W, strain mad1, active compounds read low 1.02 | S. cerevisiae deletion strains, locus YGL248W, strain PDE1, active compounds read low 1.02 | [3] 1.01 | S. cerevisiae deletion strains, locus YGR135W, strain pre9, active compounds read low 1 | S. cerevisiae deletion strains, locus YGR229C, strain SMI1, active compounds read low 1.01 | S. cerevisiae deletion strains, locus YGR252W, strain gcn5, active compounds read low 1.04 | [4] 1.01 | S. cerevisiae deletion strains, locus YHR079C, strain IRE1 (second series), active compounds read low 1.03 | S. cerevisiae deletion strains, locus YHR094C, strain hxt1, active compounds read low 1.01 | S. cerevisiae deletion strains, locus YHR129C, strain ARP1, active compounds read low 1.03 | S. cerevisiae deletion strains, locus YHR200W, strain rpn10, active compounds read low 1.01 | S. cerevisiae deletion strains, locus YIL066C, strain RNR3, active compounds read low 1.01 | S. cerevisiae deletion strains, locus YIL073C, strain SPO22, active compounds read low 1.07 | S. cerevisiae deletion strains, locus YIL125W, strain kgd1, active compounds read low 1.02 | S. cerevisiae deletion strains, locus YIR030C, strain dcg1, active compounds read low 1.02 | [5] 1.02 | S. cerevisiae deletion strains, locus YJL134W, strain LCB3, active compounds read low 1.01 | S. cerevisiae deletion strains, locus YJL168C, strain set2, active compounds read low 1.01 | S. cerevisiae deletion strains, locus YJL187C, strain SWE1 (second series), active compounds read low 1.02 | S. cerevisiae deletion strains, locus YJR043C, strain POL32, active compounds read low 1.06 | S. cerevisiae deletion strains, locus YJR075W, strain HOC1, active compounds read low 1.02 | S. cerevisiae deletion strains, locus YKL009W, strain mrt4, active compounds read low 1.04 | S. cerevisiae deletion strains, locus YKL068W, active compounds read low 1.01 | S. cerevisiae deletion strains, locus YKL085W, strain MDH1 (second series), active compounds read low 1.02 | S. cerevisiae deletion strains, locus YKL085W, strain MDH1, active compounds read low 1.02 | S. cerevisiae deletion strains, locus YKL190W, strain CNB1, active compounds read low 1.01 | S. cerevisiae deletion strains, locus YKR001C, strain vps1, active compounds read low 1.04 | S. cerevisiae deletion strains, locus YLR039C, strain RIC1, active compounds read low 1.05 | S. cerevisiae deletion strains, locus YLR058C, strain SHM2, active compounds read low 1.02 | S. cerevisiae deletion strains, locus YLR102C, strain apc9, active compounds read low 1.02 | S. cerevisiae deletion strains, locus YLR262C, strain YPT6, active compounds read low 1.01 | S. cerevisiae deletion strains, locus YLR268W, strain sec22, active compounds read low 1.01 | S. cerevisiae deletion strains, locus YLR330W, strain CHS5, active compounds read low 1.01 | S. cerevisiae deletion strains, locus YLR342W, strain FKS1 (second series), active compounds read low 1.08 | S. cerevisiae deletion strains, locus YLR371W, strain rom2, active compounds read low 1.02 | S. cerevisiae deletion strains, locus YLR418C, strain cdc73, active compounds read low 0.995 | S. cerevisiae deletion strains, locus YML016C, strain PPZ1, active compounds read low 1.02 | S. cerevisiae deletion strains, locus YML032C, strain rad52, active compounds read low 1.04 | S. cerevisiae deletion strains, locus YML124C, strain tub3, active compounds read low 1.01 | S. cerevisiae deletion strains, locus YMR078C, strain ctf18, active compounds read low 1.03 | S. cerevisiae deletion strains, locus YMR223W, strain ubp8, active compounds read low 1.03 | S. cerevisiae deletion strains, locus YMR263W, strain SAP30, active compounds read low 1.01 | [6] 1.08 | S. cerevisiae deletion strains, locus YNL067W, strain RPL9B, active compounds read low 1.01 | [7] 0.99 | S. cerevisiae deletion strains, locus YNL153C, strain GIM3, active compounds read low 1.01 | S. cerevisiae deletion strains, locus YNL233W, strain BNI4, active compounds read low 1.02 | S. cerevisiae deletion strains, locus YNL250W, strain rad50, active compounds read low 1.01 | S. cerevisiae deletion strains, locus YNL271C, strain bni1, active compounds read low 1.02 | S. cerevisiae deletion strains, locus YNL298W, strain CLA4, active compounds read low 1.03 | S. cerevisiae deletion strains, locus YNL307C, strain MCK1, active compounds read low 1.03 | [8] 1.01 | S. cerevisiae deletion strains, locus YNR052C, strain pop2, active compounds read low 1.01 | S. cerevisiae deletion strains, locus YOL006C, strain TOP1, active compounds read low 1.07 | S. cerevisiae deletion strains, locus YOL012C, strain htz1 1.46 | S. cerevisiae deletion strains, locus YOL147C, strain pex11, active compounds read low 1.02 | S. cerevisiae deletion strains, locus YOR061W, strain CKA2, active compounds read low 1.01 | S. cerevisiae deletion strains, locus YOR069W, strain VPS5, active compounds read low 1.02 | S. cerevisiae deletion strains, locus YOR136W, strain idh2, active compounds read low 1.01 | S. cerevisiae deletion strains, locus YOR144C, strain elg1, active compounds read low 1.01 | S. cerevisiae deletion strains, locus YOR184W, strain ser1, active compounds read low 1.04 | S. cerevisiae deletion strains, locus YOR316C, strain cot1, active compounds read low 1.02 | [9] 0.982 | [10] 1.01 | S. cerevisiae deletion strains, locus YPR119W, strain clb2, active compounds read low 1.01 | S. cerevisiae deletion strains, locus YPR141C, strain kar3, active compounds read low 1.02 | S. cerevisiae deletion strains, locus YPR163C, strain tif3, active compounds read low 1.02 | S. cerevisiae deletion strains, locus YPR167C, strain met16, active compounds read low 1.02 | S. cerevisiae deletion strains, strain wtn01, active compounds read low 1.01 | S. cerevisiae strains, strain wild type, active compounds read low 1.01

NCCc1c[nH]c2ccc(O)cc12
inactive: [1] 1.02 | [11] 0.969 | [12] 1.01 | [13] 1.01 | [14] 1.01 | [4] 1.02 | S. cerevisiae deletion strains, locus YHR079C, strain IRE1, active compounds read low 1.02 | [5] 1.01 | S. cerevisiae deletion strains, locus YJR066W, strain TOR1, active compounds read low 0.942 | S. cerevisiae deletion strains, locus YLR113W, strain HOG1, active compounds read low 0.991 | [6] 1.03 | [15] 1.01 | S. cerevisiae deletion strains, locus YNL183C, strain NPR1, active compounds read low 0.949 | [16] 1 | [17] 1.01 | [18] 1.04 | S. cerevisiae deletion strains, locus YOR231W, strain MKK1, active compounds read low 1.02 | S. cerevisiae deletion strains, locus YPL256C, strain CLN2, active compounds read low 1.01

CNCCc1c[nH]c2ccc(O)cc12
inactive: [11] 1.01 | [12] 1.01 | [2] 0.994 | [13] 1.01 | [14] 1.01 | [3] 1.02 | [6] 1 | [7] 1 | [15] 1.01 | [16] 1.02 | [17] 1.01 | [8] 1.02 | [18] 1.01 | [9] 1.01 | [10] 1
